# Reference: the supplement of paper PMC8728848
# Shown is part of a subset that was picked to be rich in the strongest signals.
# B1: MVL (Microcystis viridis), Q9RHG4 (protein)
# chain: MASYKVNIPAGPLWSNAEAQQVGPKIAAAHQGNFTGQWTTVVESAMSVVEVELQVENTGIHEFKTDVLAGPLWSNDEAQKLGPQIAASYGAEFTGQWRTIVEGVMSVIQIKYTF
# How the values were obtained:
# Experiment in all cases: glycan array binding signal (z-score within array); higher = stronger binding
# Conditions in all cases: glycan notation: IUPAC condensed, linker removed
# [1] = target: Fuc(a1-2)Gal(b1-4)Glc6S
# Method in brief: (§1)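 Arrays were curated from the Consortium for Functional Glycomics database, 3228 in total, and kept only where the protein sequence was available. Binding is expressed as a within-array Z-score. This score was averaged across arrays of the same protein sequence at different concentrations or buffers and across linkers, and negative values can be read as non-binding.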
# [2] = target: Fuc(a1-2)[GalNAc(a1-3)]Gal(b1-4)Glc
# Method in brief: as §1
# [3] = target: Gal(b1-3)Gal(b1-4)GlcNAc(b1-2)Man(a1-3)[Gal(b1-3)Gal(b1-4)GlcNAc(b1-2)Man(a1-6)]Man(b1-4)GlcNAc(b1-4)GlcNAc
# Method in brief: as §1
# [4] = target: Gal(b1-3)GlcNAc(b1-2)Man(a1-3)[Gal(b1-3)GlcNAc(b1-2)Man(a1-6)]Man(b1-4)GlcNAc(b1-4)GlcNAc
# Method in brief: as §1
# [5] = target: Gal(b1-3)[Fuc(a1-4)]GlcNAc
# Method in brief: as §1
# [6] = target: Gal(b1-4)GlcNAc
# Method in brief: as §1
# [7] = target: Gal(b1-4)GlcNAc(b1-3)Gal(b1-3)GlcNAc
# Method in brief: as §1
# [8] = target: Gal3S(b1-3)GlcNAc
# Method in brief: as §1
# [9] = target: Gal3S4S(b1-4)GlcNAc
# Method in brief: as §1
# [10] = target: GalNAc(a1-3)Gal
# Method in brief: as §1
# [11] = target: GalNAc(a1-3)GalNAc
# Method in brief: as §1
# [12] = target: GalNAc(b1-3)Gal(a1-4)Gal(b1-4)GlcNAc
# Method in brief: as §1
# [13] = target: GlcNAc(a1-4)Gal(b1-4)GlcNAc(b1-3)Gal(b1-4)[Fuc(a1-3)]GlcNAc(b1-3)Gal(b1-4)[Fuc(a1-3)]GlcNAc
# Method in brief: as §1
# [14] = target: GlcNAc(b1-4)GlcNAc(b1-4)GlcNAc(b1-4)GlcNAc(b1-4)GlcNAc
# Method in brief: as §1
# [15] = target: GlcNAc(b1-4)GlcNAc(b1-4)GlcNAc(b1-4)GlcNAc(b1-4)GlcNAc(b1-4)GlcNAc
# Method in brief: as §1
# [16] = target: GlcNAc6S(b1-3)Gal(b1-4)GlcNAc
# Method in brief: as §1
# [17] = target: Kdn(a2-3)Gal(b1-4)[Fuc(a1-3)]GlcNAc
# Method in brief: as §1
# [18] = target: Man(a1-2)Man(a1-2)Man(a1-6)[Man(a1-3)]Man
# Method in brief: as §1
# [19] = target: Man(a1-2)Man(a1-3)[Man(a1-2)Man(a1-6)]Man(a1-6)[Man(a1-2)Man(a1-2)Man(a1-3)]Man
# Method in brief: as §1
# [20] = target: Man(a1-2)Man(a1-3)[Man(a1-2)Man(a1-6)]Man(a1-6)[Man(a1-3)[Man(a1-6)]Man(a1-6)]Man(b1-4)GlcNAc(b1-4)GlcNAc
# Method in brief: as §1
# [21] = target: Man(a1-2)Man(a1-3)[Man(a1-6)]Man(a1-6)[Man(a1-2)Man(a1-3)]Man(b1-4)GlcNAc(b1-4)GlcNAc
# Method in brief: as §1
# [22] = target: Man(a1-2)Man(a1-6)[Man(a1-3)]Man(a1-6)[Man(a1-2)Man(a1-2)Man(a1-3)]Man(b1-4)GlcNAc(b1-4)GlcNAc
# Method in brief: as §1
# [23] = target: Man(a1-3)[Man(a1-6)]Man
# Method in brief: as §1
# [24] = target: Man(a1-3)[Man(a1-6)]Man(a1-6)[Man(a1-2)Man(a1-3)]Man(b1-4)GlcNAc(b1-4)GlcNAc
# Method in brief: as §1
# [25] = target: Man(a1-3)[Man(a1-6)]Man(a1-6)[Man(a1-3)]Man(b1-4)GlcNAc(b1-4)GlcNAc
# Method in brief: as §1
# [26] = target: Man(a1-3)[Man(a1-6)]Man(b1-4)GlcNAc(b1-4)GlcNAc
# Method in brief: as §1
# [27] = target: Neu5Ac(a2-3)Gal(b1-4)GlcNAc6S
# Method in brief: as §1
# [28] = target: Neu5Ac(a2-3)Gal(b1-4)[Fuc(a1-3)]GlcNAc
# Method in brief: as §1
# [29] = target: Neu5Ac(a2-6)Gal(b1-4)GlcNAc
# Method in brief: as §1
# [30] = target: Neu5Ac(a2-6)Gal(b1-4)GlcNAc(b1-2)Man(a1-3)Man(b1-4)GlcNAc(b1-4)GlcNAc
# Method in brief: as §1
# [31] = target: Neu5Ac(a2-6)Gal(b1-4)GlcNAc(b1-3)Gal(b1-4)GlcNAc
# Method in brief: as §1
binder,measurement,setting,value
B1,glycan array binding signal (z-score),[1],-0.234
same,glycan array binding signal (z-score),[2],-0.201
same,glycan array binding signal (z-score),[3],1.85
same,glycan array binding signal (z-score),[4],1.51
same,glycan array binding signal (z-score),[5],-0.232
same,glycan array binding signal (z-score),[6],-0.227
same,glycan array binding signal (z-score),[7],-0.23
same,glycan array binding signal (z-score),[8],-0.239
same,glycan array binding signal (z-score),[9],-0.243
same,glycan array binding signal (z-score),[10],-0.231
same,glycan array binding signal (z-score),[11],-0.243
same,glycan array binding signal (z-score),[12],-0.243
same,glycan array binding signal (z-score),[13],0.006
same,glycan array binding signal (z-score),[14],0.051
same,glycan array binding signal (z-score),[15],-0.006
same,glycan array binding signal (z-score),[16],-0.119
same,glycan array binding signal (z-score),[17],-0.121
same,glycan array binding signal (z-score),[18],-0.183
same,glycan array binding signal (z-score),[19],7.38
same,glycan array binding signal (z-score),[20],5.26
same,glycan array binding signal (z-score),[21],2.01
same,glycan array binding signal (z-score),[22],6.83
same,glycan array binding signal (z-score),[23],-0.232
same,glycan array binding signal (z-score),[24],2.68
same,glycan array binding signal (z-score),[25],2.72
same,glycan array binding signal (z-score),[26],1.59
same,glycan array binding signal (z-score),[27],-0.238
same,glycan array binding signal (z-score),[28],-0.23
same,glycan array binding signal (z-score),[29],-0.241
same,glycan array binding signal (z-score),[30],0.179
same,glycan array binding signal (z-score),[31],-0.236
